Test results as given in PubChem BioAssay AID1852 (Sanford-Burnham Center for Chemical Genomics, 2009).
In all, about 2,500 compounds went through this assay and about 1,100 (44%) were called active. The set was probably picked from earlier hits. The list shows a part of the results. Values without a mark were called inactive.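 Rule for the calls: active = inhibition above 50% at 4 µM in the single-point screen; inactive = inhibition of 50% or less.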

assay: blockers of TNF-a NF-kB luciferase induction – cell-based, HEK293T NF-kB-Luc, luminescence, selectivity assay for NOD1/NOD2 signaling inhibitor project, primary screen (AID 1852); conditions: TNF-a induced, 14 h, at 4 µM, active compounds read high

SMILES | inhibition
CN1CCN(c2ncnc3ccc(Br)cc23)CC1 | 33%
COc1ccc(-n2c(/C=C/c3ccc(O)cc3)nc3ccccc3c2=O)cc1 | 3.4%
NC(=O)c1cn(C2OC(CO)C(O)C2O)c2ncnc(N)c12 (stereo not drawn) | 99.9% (active)
CCCCN=C[C@]12CCC(O)CC1(O)CCC1[C@@H]2CC[C@]2(C)[C@H](C3C=CC(=O)O3)CCC12O (stereo partly drawn) | 92.1% (active)
C=C1C(=O)O[C@@H]2C[C@@H](C)[C@@H]3C4OC4C(=O)[C@@]3(C)[C@@H](O)[C@H]12 (stereo partly drawn) | 96.7% (active)
CCn1nc(-c2ccccc2)nc2c(=O)n(C)c(=O)nc1-2 | 99.1% (active)
O=C1NC(=O)N(Cc2ccco2)C(=O)/C1=C/C=C/c1ccco1 | -10.1%
CCCCCCn1c(=O)c(C(=O)Nc2cnccn2)c(O)c2ccccc21 | 52.2% (active)
CCOc1ccc(-c2cc(C)[n+](CCN(CC)CC)c(-c3ccc(OCC)cc3)c2)cc1 | 51.9% (active)
CCC(C)NC(=O)CCC(=O)OC1O[C@H]2OC3(C)CC[C@H]4[C@H](C)CCC(C1C)C24OO3 (stereo partly drawn) | 52.3% (active)
C=C1C(=O)O[C@@H]2C[C@@H](C)[C@@H]3C=CC(=O)[C@@]3(C)[C@@H](O)[C@H]12 | 104% (active)
CC(=O)c1cn(Cc2ccccc2F)c2ccccc12 | 31.5%
COc1ccc(-n2c(O)c(/C=C3\C=Nc4ccc(Br)cc43)c(=O)[nH]c2=O)cc1 | 23.8%
O=C(c1ccc(Cl)cc1)C1CCCN(Cc2ccc3ncccc3c2)C1 (stereo not drawn) | 29.7%
C=C(C=O)CC1CC(O)[C@]2(C)OC3CC4OC5C[C@]6(C)O[C@]7(C)CCC8OC9C[C@]%10(C)OC%11C(C)=CC(=O)OC%11CC%10OC9C[C@@H](C)C8OC7CC6O[C@]5(C)CC5OC5C4OC3CC2O1 (stereo partly drawn) | 80.4% (active)
CCOc1ccc(-c2c(C)n(-c3ccc(OCC)cc3)c3[n+]2CCCCC3)cc1 | 87% (active)
O=c1c2ccccc2nc(/C=C/c2ccc([N+](=O)[O-])o2)n1-c1ccc(O)cc1 | 89.7% (active)
Cc1cccc(-n2c(/C=C/c3ccc([N+](=O)[O-])o3)nc3ccccc3c2=O)c1 | 91.9% (active)
CC(C)[C@H]1C(=O)O[C@H](C(C)C)C(=O)N(C)[C@@H](C(C)C)C(=O)O[C@H](C(C)C)C(=O)N(C)[C@@H](C(C)C)C(=O)O[C@H](C(C)C)C(=O)N1C | 90.7% (active)
O=c1nc(/C=C/c2ccc(Cl)cc2Cl)cc(C(F)(F)F)[nH]1 | -105%
C=C1C(=O)O[C@@H]2C[C@@H](C)[C@@H]3C=CC(=O)[C@@]3(C)[C@@H](OC(=O)CC(=O)O[C@H]3[C@@H]4C(=C)C(=O)O[C@@H]4C[C@@H](C)[C@@H]4C=CC(=O)[C@]43C)[C@H]12 | 103% (active)
CC(C)N1C(=O)/C(=C/C=C/c2ccco2)C(=O)N(Cc2ccco2)C1=O | 22.9%
Cc1ccc(/C=C2\C(=O)NC(=S)N(c3ccccc3F)C2=O)s1 | 106% (active)
CN1C2CCC1/C(=C/c1ccccn1)C(=O)/C2=C\c1ccccn1 | 102% (active)
CCCCn1c(=O)c(C(=O)Nc2cnccn2)c(O)c2ccccc21 | 3.4%
O=C1NC(=O)N(Cc2ccccc2)C(=O)/C1=C/C=C/c1ccco1 | 36.6%

SMILES | inhibition
CCN1/C(=C\C=C\C2=[N+](CC)c3ccccc3C2(C)C)C(C)(C)c2ccccc21 | 101% (active)
O=C1NC(=O)N(Cc2ccc(F)cc2)C(=O)/C1=C\C=C\c1ccco1 | 89.3% (active)
Cc1ccccc1-n1c(O)c(/C=C2/C(c3ccccc3)=Nc3ccccc32)c(=O)[nH]c1=O | 16.1%
CN1/C(=C\C=C\C2=[N+](C)c3ccc4ccccc4c3C2(C)C)C(C)(C)c2ccccc21 | 87.9% (active)
Cc1cc(C)cc(N2C(=O)NC(=O)/C(=C/c3cccn3-c3ccc(Cl)cc3)C2=O)c1 | -24%
COc1cc(OC)c(OC)cc1/C=C1/C(=O)NC(=O)N(Cc2ccccc2)C1=O | 29.5%
Cc1cccc(OCCn2cccc2/C=C2/C(=O)NC(=O)N(Cc3ccco3)C2=O)c1 | 9.6%
CC(C)(C)c1ccc(CSc2cnn(C(C)(C)C)c(=O)c2Cl)cc1 | 48.3%
O=C1NC(=O)N(c2ccccc2)C(=O)/C1=C/C=C/c1ccco1 | 32%
CN1C(=O)NC(=O)/C(=C\C=C\c2ccccc2[N+](=O)[O-])C1=O | 72.4% (active)
C=CCN1C(=O)NC(=O)/C(=C/C=C/c2ccccc2)C1=O | 49.4%
O=Cc1cn(Cc2cccc([N+](=O)[O-])c2)c2ccccc12 | 86.7% (active)
Cc1nc2c(=O)n(C)c(=O)nc-2n(C)n1 | 99.4% (active)
CCCCCCCn1c(=O)c(C(=O)Nc2cnccn2)c(O)c2ccccc21 | 34.9%
COC(=O)[C@]12OC[C@]34C([C@@H](O)[C@@H]1O)[C@]1(C)CC(=O)C(O)=C(C)[C@@H]1C[C@H]3OC(=O)[C@H](O)[C@@H]24 (stereo partly drawn) | 76.8% (active)
COc1cccc(N2C(=O)/C(=C/c3ccc(C)o3)C(=O)NC2=S)c1 | 40.9%
COc1ccc(-[n+]2c(-c3ccccc3)cc(-c3ccc(C)cc3)cc2-c2ccccc2)cc1 | 75.4% (active)
CC[C@@]1(O)C(=O)OCc2c1cc1n(c2=O)Cc2cc3ccccc3nc2-1 | 98.4% (active)
CC1=CC(=Cc2sc3ccccc3[n+]2C)C=C(C)O1 | 43.4%
Cc1ccc(N2C(=O)NC(=O)/C(=C\C=C\c3ccco3)C2=O)cc1 | 9.7%
Nc1nonc1C(=O)N/N=C/c1ccc([N+](=O)[O-])o1 | 31.1%
COc1ccc(Oc2cc(NC(=O)c3nn(C)cc3[N+](=O)[O-])cc([N+](=O)[O-])c2)cc1 | 61.5% (active)
O=C(c1ccc(C(F)(F)F)cc1)C1CCCN(Cc2ccncc2)C1 (stereo not drawn) | 30.7%
Cc1ccc(Sc2ccc(C=C3C(=O)N(C)C(=O)N(C)C3=O)o2)cc1 | -5.5%
CCCCCn1c(=O)c(C(=O)Nc2ccccc2S(N)(=O)=O)c(O)c2ccccc21 | -7%
C[C@H]1CCC[C@@H](O)CCC/C=C/c2cc(O)cc(O)c2C(=O)O1 | 73.6% (active)

SMILES | inhibition
Cc1cccc(-n2c(O)c(/C=C3/C(c4ccccc4)=Nc4ccccc43)c(=O)[nH]c2=O)c1 | 32.8%
CC(C)CC(NC(=O)CCCNC(=O)CCC(=O)OC1O[C@H]2OC3(C)CC[C@H]4[C@H](C)CCC(C1C)C24OO3)C(=O)O (stereo partly drawn) | 55.3% (active)
CCn1nc(/C=C/c2ccccc2)nc2c(=O)n(C)c(=O)nc1-2 | 104% (active)
CC(C)CCn1c(=O)c(C(=O)Nc2ccccc2S(N)(=O)=O)c(O)c2ccccc21 | -7.2%
O=C(c1ccc(Cl)cc1)C1CCCN(Cc2cccc3ncccc23)C1 (stereo not drawn) | 29.9%
CC(=O)OC[C@]12CCC(C)=C[C@H]1O[C@@H]1[C@H](O)[C@@H](OC(C)=O)[C@@]2(C)[C@]12CO2 | 102% (active)
O=C1NC(=S)N(c2ccccc2F)C(=O)/C1=C\c1cccs1 | -11.1%
O=C(c1cc(-c2ccc(Cl)cc2)n(-c2ccc(Cl)cc2Cl)n1)N1CCOCC1 | -36%
CCn1ccnc1CN1CCCC(C(=O)c2cc(Cl)ccc2OC)C1 (stereo not drawn) | 0.8%
C[C@]12CCC3C(CCC4=CC(O)CC[C@@]43/C=N/O)C1(O)CCC2C1=CC(=O)OC1 (stereo partly drawn) | 97.3% (active)
O=c1c2ccccc2nc(/C=C/c2ccccc2O)n1-c1ccccc1O | 64.8% (active)
COC1CC(OC2CCC3(C)C(CCC4C3CCC3(C)C(C5=CC(=O)OC5)C(OC(C)=O)CC43O)C2)OC(C)C1OC1OC(COC2OC(CO)C(O)C(O)C2O)C(O)C(O)C1O (stereo not drawn) | 94.7% (active)
O=C1C(=O)c2ccccc2-c2ccccc21 | 104% (active)
O=c1[nH]c(=O)n(-c2ccccc2F)c(O)c1/C=C1\C=Nc2ccccc21 | 14.8%
CC(=O)c1c(C)n(C2CCCCC2)c2ccc(O)cc12 | 90% (active)
CN(C)c1ccc(-[n+]2c(-c3ccccc3)cc(-c3ccccc3)cc2-c2ccccc2)cc1 | 94.6% (active)
CCC(C)C(NC(=O)CCCNC(=O)CCC(=O)OC1O[C@H]2OC3(C)CC[C@H]4[C@H](C)CCC(C1C)C24OO3)C(=O)O (stereo partly drawn) | 87.7% (active)
O=C1NC(=O)N(c2ccccc2)C(=O)/C1=C\C=C\c1ccccc1 | 45.9%
C=CCn1c(O)c(C(C)=NCc2cc(OC)cc(OC)c2)c(=O)[nH]c1=O | 16%
C[C@@H]1O[C@@H](O[C@H]2C[C@@H](O)[C@]3(CO)[C@H]4[C@H](O)C[C@]5(C)[C@@H](C6=CC(=O)OC6)CC[C@]5(O)[C@@H]4CC[C@]3(O)C2)[C@H](O)[C@H](O)[C@H]1O | 106% (active)
O=C1NC(=O)N(CCc2ccc(F)cc2)C(=O)/C1=C\C=C\c1ccccc1 | 56% (active)
CCCCCn1c(=O)c(C(=O)Nc2cnccn2)c(O)c2ccccc21 | 53.4% (active)
CN1C(=O)/C(=C/c2cccn2-c2ccc3ccccc3c2)C(=O)NC1=S | 5.6%
O=c1c2ccccc2nc(/C=C/c2ccc3c(c2)OCO3)n1-c1ccccc1 | -34.6%
C=C1C(=O)O[C@H]2C[C@@H](C)[C@@H]3C=CC(=O)[C@@]3(C)C[C@H]12 | 108% (active)
COc1ccc(-c2cc(-c3ccccc3)[n+](C)c(-c3ccccc3)c2)cc1 | 46.4%
